Assay outcomes from PubChem BioAssay.
WT yeast gro inh – growth inhibition of WT yeast, mitochondrial fusion screen; mitochondrial fusion phenotypic screen, WT strain; inhibition, % at 10 µM; 2.1% of 190,000 active; AID 1362; in the data active means inhibition above about 58%; tested in S. cerevisiae
KCC2 mod – KCC2 (human) Cl- transport modulation | Q9H2X9 | KCC2 cells, thallium flux FluoZin-2 fluorescence | B-score of Tl+ flux slope (higher = more flux/activation; lower = inhibition) at 10 µM | 2.2% of 190,000 active | AID 1456;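 active means thallium flux slope and its plate-corrected score both differing from the plate sample mean at a set confidence after two filtering rounds, in either direction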;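 further: slope of fluorescence scaled to starting intensity during 10 to 20 s after thallium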
Lmaj promast – Leishmania major promastigote growth inhibition; AID 1063; 9% of 200,000 active; Leishmania major promastigotes, resazurin fluorescence viability; inhibition, % at 10 µM; in the data active means inhibition above about 50%;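 further: promastigotes grown with compound for 44 hours at 28 °C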
Calpain2 inh – calpain II (pig) inhibition | 0.37% of 220,000 active | purified calpain II, fluorogenic peptide substrate, 30 min | inhibition, % at 16 µM;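 active means inhibition above about 50%, limit read from the data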
ROMK mod – modulators of human ROMK potassium channel; Tet-inducible ROMK, thallium flux fluorescence; actives lie on both sides; B-score at 10 µM; 2% of 130,000 active; AID 1918;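 active means signal ratio slope over the read window, or its plate-corrected B-score, at least 3 SD from the plate mean, either direction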;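 further: B-score of the F/F0 ratio slope over 7 to 12 s after thallium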
Target sequence (P48048 whole entry, looked up): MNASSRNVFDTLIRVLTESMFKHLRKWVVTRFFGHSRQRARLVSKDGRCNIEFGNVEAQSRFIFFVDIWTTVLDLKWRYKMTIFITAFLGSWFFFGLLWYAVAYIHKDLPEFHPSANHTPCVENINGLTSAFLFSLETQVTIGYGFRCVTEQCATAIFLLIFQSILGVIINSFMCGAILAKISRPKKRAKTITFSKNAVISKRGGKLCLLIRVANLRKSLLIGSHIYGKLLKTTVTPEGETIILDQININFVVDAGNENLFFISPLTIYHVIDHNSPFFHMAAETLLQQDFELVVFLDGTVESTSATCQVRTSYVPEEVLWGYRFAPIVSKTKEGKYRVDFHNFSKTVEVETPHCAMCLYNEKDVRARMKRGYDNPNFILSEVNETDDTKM
* hit, by the source's call; i = inactive; nt = not tested or not shown. Shown are actives, neighbours in structure and some others; about 12% of the full set was active somewhere.

SMILES | WT yeast gro inh | KCC2 mod | Lmaj promast | Calpain2 inh | ROMK mod
O=C(C(=S)N1CCOCC1)c1c[nH]c2ccccc12 | 13 | 1.5 | 4 | 19 | 0.24
C/C(=N\NC(=S)NCCc1ccccc1)c1cccs1 | 71 | 8.6* | -11 | 37 | -0.59
CC1CCCN(c2ccc(C(=O)Nc3ccc4c(c3)OCO4)cc2[N+](=O)[O-])C1 (stereo not drawn) | 33 | -1.2 | 97* | 19 | -0.12
CC(C)[C@H](NS(=O)(=O)c1ccc2c(c1)OCCO2)C(=O)OCC(=O)Nc1cc(Cl)ccc1Cl | 37 | -0.45 | 15 | 27 | nt
COc1cccc(C(=O)N2CCN(CCCc3ccccc3)CC2)c1OC | nt | nt | 93* | -21 | -0.69
CC1CN(C2CCN(S(=O)(=O)c3ccccc3)CC2)CC(C)O1 (stereo not drawn) | -33 | 0.59 | 81* | -14 | 0.32
O=[N+]([O-])c1ccc(-c2ccc(S(=O)(=O)NCCN3CCCC3)cc2)cc1 | 12 | -0.1 | 80* | 35 | -2.4
COc1ccccc1N(C)S(=O)(=O)c1ccc(Cl)c(C(=O)NC2=NCCS2)c1 | 8 | -2.2 | 57* | 21 | 0.15
CCOC(=O)C1(Cc2cccc(Cl)c2)CCCN(C(=O)C2CC2)C1 (stereo not drawn) | -2 | -0.081 | -1 | -20 | nt
Cc1nc(N2CCN(C)CC2)c2c(C)c(C(=O)Nc3ccc(F)cc3)sc2n1 | nt | nt | 8 | -4 | -0.54
CC(C)Cn1c(N)c(C(=O)COC(=O)c2cc(C3CC3)nc3ccccc23)c(=O)n(C)c1=O | 34 | -1.1 | 57* | -40 | 0.54
O=C(Nc1ccc(Cc2ccncc2)cc1)C1CCC(N2C(=O)C3C4C=CC(C4)C3C2=O)CC1 (stereo not drawn) | -23 | 0.0057 | 62* | -10 | -0.38
O=C(OC(c1ccccc1)c1nccc2ccccc12)c1cc([N+](=O)[O-])cc([N+](=O)[O-])c1 (stereo not drawn) | 56 | -0.6 | 98* | -26 | nt
OCC1CCCN(Cc2cn(Cc3ccccc3)nc2-c2cc3ccccc3o2)C1 (stereo not drawn) | 2 | 0.38 | 50 | -7 | -1.9
O=C1CN(C(=O)c2ccco2)C(c2ccccc2)c2cc(Cl)ccc2N1 (stereo not drawn) | -30 | 1.6 | 17 | 2 | nt
NC(N)=N/N=C/c1cccc([N+](=O)[O-])c1O | -1 | -0.25 | -4 | 24 | -0.19
O=C(c1cc(Sc2ccc(Cl)cc2)nc2ccccc12)N1CCN(c2ccccn2)CC1 | 44 | -0.48 | 26 | 38 | 0.06
CCCCc1c(C)nc2ccc(Br)cc2c1SCCC#N | 60* | -0.57 | 9 | -27 | nt
Cc1nnc(SCCn2c(N3CC(C)CC(C)C3)nc3c2c(=O)[nH]c(=O)n3C)s1 (stereo not drawn) | -14 | nt | 5 | 17 | 0.74
COC(=O)c1[nH]c2ccccc2c1NC(=O)c1c(F)cccc1F | nt | 0.86 | nt | 3 | nt
CCN1C(=O)/C(=C\c2cn(-c3ccccc3)nc2-c2cccnc2)SC1=S | -4 | -0.0029 | 24 | 51* | -0.26
COC(=O)c1ccc(NC(=O)CN2CCN(c3ccc(Cl)cc3)CC2)cc1 | -10 | 0.071 | -4 | -8 | nt
Cc1ccc(-c2nnc(NCc3nc4ccccc4[nH]3)c3ccccc23)cc1S(=O)(=O)N1CCCCC1 | -15 | -1.4 | 2 | -89 | nt
CCOC(=O)CC1=NN(c2ccccc2)C(=O)/C1=C\c1ccc(OC)cc1OC | 11 | 0.094 | -3 | -13 | 0.24
Cc1ccsc1C(=O)OCc1csc(-c2ccccc2)n1 | 67* | -0.55 | 5 | 28 | -0.0029
SMILES | WT yeast gro inh | KCC2 mod | Lmaj promast | Calpain2 inh | ROMK mod
COC(=O)CSc1cc(C(F)(F)F)nc(-c2ccccn2)n1 | 27 | 1.6 | -4 | 15 | nt
CCC(=O)Nc1ccc(-c2nnc(SCc3ccc(C(=O)Nc4nccs4)cc3)n2CC)cc1 | 60* | 0.049 | -2 | -31 | 0.18
COC(=O)CNC(=O)Cn1ccc2ccccc2c1=O | nt | -1.1 | -10 | -26 | nt
Cc1cc(NC(=O)CSc2nc3cc(C(=O)NCCCOC(C)C)ccc3c(=O)n2Cc2ccco2)no1 | -2 | -0.034 | 0 | 61* | 0.57
Cc1cc(C)c2c(N)c3ccccc3nc2n1 | -1 | 0.31 | 101* | i | 0.17
O=C(NC(C(=O)N/N=C/c1c2ccccc2cc2ccccc12)c1n[nH]c(=O)c2ccccc12)c1ccccc1 (stereo not drawn) | -6 | -0.33 | 93* | -171 | nt
CCC1COC(c2cccn2Cc2ccccc2Cl)=N1 (stereo not drawn) | 22 | -1 | -5 | 44 | nt
Cc1c(C(N)=O)c(-c2ccccc2)nn1-c1ccccc1 | 15 | 1.2 | -2 | 15 | nt
C=CCSc1nnc(-c2cc3c(s2)-c2ccccc2CC3)o1 | 66* | -1.2 | -4 | i | nt
O=C(Cc1ccccc1)N1CCCC(c2nc(-c3ccc(S(=O)(=O)N4CCCC4)cc3)no2)C1 (stereo not drawn) | -1 | -0.11 | 99* | 8 | -1
Cc1oc(-c2ccc(Cl)cc2)nc1CN1CCCC(C(=O)NCCCN2CCOCC2)C1 (stereo not drawn) | -21 | 0.086 | 76* | -35 | -1.6
CC1CCc2c(sc(NC(=O)CCCn3cnc([N+](=O)[O-])n3)c2C(N)=O)C1 (stereo not drawn) | -12 | -0.023 | 92* | 1 | -0.73
